TEAD-YAP block – TEAD-YAP interaction inhibition; HEK-TIYL cells, TEAD-Gal4/YAP UAS-luciferase luminescence; inhibition, % at 9.12 µM; 1.4% of 640,000 active; in the data active means inhibition above about 32%;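 further: 0% = median of test compound wells and 100% = reference inhibitor wells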
FBW7 activator – human FBW7 E3 ligase activation, primary screen | Q969H0 | AlphaScreen FBW7–phospho-cyclin E peptide binding, activator screen | 0.13% of 650,000 active | normalized activity (activation), % at 26.1 µM; in the data active means normalized activity above about 1.9%;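 further: purified mutant Fbw7 with reduced substrate affinity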
GPR151 ag – activates the human receptor GPR151; PathHunter beta-arrestin GPR151 cells, luminescence; activation, % at 11.2 µM; 1% of 650,000 active; AID 1508602; in the data active means activation above about 4.9%;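 further: 0% = median of compound wells and 100% = cells with positive control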
MITF primary – human MITF inhibition, primary screen. O75030. AlphaScreen MITF homodimerization, bead proximity signal. inhibition, % at 2.6 µM. 0.91% of 650,000 active. AID 1259374; in the data active means inhibition above about 50%;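 further: 0% = vehicle wells with protein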
GPR151 conf act – human GPR151 activation, confirmation screen | 6,700 tested, under 10 active | AID 1508609 | activation, % at 11.2 µM | shares compounds with GPR151 ag | GPR151 PathHunter beta-arrestin cells, luminescence, 90 min; % of EA-reagent control over plate median;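 active means mean percent activation across replicates above the confirmation screen cutoff of 4.91%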
GPR119 ag – counter-screen for GPR151 activators: effect on human GPR119; activation, % at 11.2 µM; GPR119 PathHunter beta-arrestin cells, luminescence, 90 min; 0 = compound-well median, 100 = enzyme-acceptor control; shares compounds with GPR151 ag; 0.3% of 6,700 active;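 active means mean percent activation in the counterscreen above 29.09%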;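 further: counterscreen on off-target GPR119 to flag nonselective hits from the GPR151 activator screen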
Target sequence (Q8TDV5 whole entry, looked up): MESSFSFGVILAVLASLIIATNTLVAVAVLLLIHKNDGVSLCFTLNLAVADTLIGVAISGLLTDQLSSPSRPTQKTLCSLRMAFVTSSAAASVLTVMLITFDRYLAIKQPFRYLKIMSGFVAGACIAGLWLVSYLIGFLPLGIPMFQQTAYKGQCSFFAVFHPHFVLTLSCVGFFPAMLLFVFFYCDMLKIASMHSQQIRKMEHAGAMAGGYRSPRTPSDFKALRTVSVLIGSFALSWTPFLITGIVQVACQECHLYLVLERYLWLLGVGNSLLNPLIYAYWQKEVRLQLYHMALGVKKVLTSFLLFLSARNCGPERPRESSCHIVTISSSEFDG
The depositor's hits bear a star; nt = not tested or not shown. Sampled rows, rich in hits. Any-hit rate of the full collection: about 3.5%.

SMILES	TEAD-YAP block	FBW7 activator	GPR151 ag	MITF primary	GPR151 conf act	GPR119 ag
CCN1CCN(c2nc3c(c(=O)n(C)c(=O)n3C)n2CCSc2ncccn2)CC1	2	0	8.0*	-3	0	4
N#Cc1cc2c(ccc3ccccc32)oc1=N	-4	0	6.1*	-9	-1	-13
CCCc1nnc(-c2cc3ccccc3n2CC(=O)Nc2ccccc2C(=O)OCC)o1	4	0	-1	11	nt	nt
COc1ccc(CNC(=O)c2sc3cnccc3c2-n2cccc2)cc1	55*	0	5.2*	5	1	3
Cn1c(COc2ccc(Cl)cc2)nnc1SCC(=O)NC(C)(C)C	-2	0	-1	-2	nt	nt
Cc1cccc(NC(=O)CSc2nc3c(c(=O)n2-c2ccc(F)cc2)SCC3)c1	3	0	6.5*	-13	0	-2
O=[N+]([O-])c1cc([N+](=O)[O-])c2nonc2c1Nc1cccc(C(F)(F)F)c1	6	1	7.1*	18	1	-10
CCN1CCCC1CNC(=O)c1c(CC2CCCC2)n(C)c(C)cc1=O (stereo not drawn)	4	0	0	-5	nt	nt
O=C(COc1ccc(Cl)cc1)Nc1ccc(Br)cn1	-15	0	1	9	nt	nt
c1cncc(-c2nc(-c3ccncc3)cc(N3CCCCC3)n2)c1	16	0	5.2*	13	-1	-8
CCOc1ccccc1CN1CCN(Cc2cccc(OC)c2OC)CC1CCO (stereo not drawn)	3	0	-1	-2	nt	nt
Cn1cnnc1SCC(=O)NC1=NN=C(c2ccccc2)CS1	2	-1	0	-2	nt	nt
CCC1C(=O)NCCN1Cc1ccc2c(c1)CN(Cc1ccc(Cl)cc1)CCO2 (stereo not drawn)	3	0	0	7	nt	nt
COc1cccc(-c2nnc3sc(CN4CCc5ccccc54)cn23)c1	-6	0	0	0	nt	nt
COC(=O)CN(c1ccc2c(c1)OCO2)S(=O)(=O)c1c(C)[nH]c(=O)[nH]c1=O	9	0	5.3*	-6	1	2
O=C(COc1ccccc1)Nc1ccc2oc(-c3ccccc3)nc2c1	-22	0	6.3*	-11	0	10
CCOCCCNCc1ccccc1OCc1ccccc1	0	0	13*	-13	-1	-6
CCOC(=O)C1CCN(Cc2ccc(Cl)cc2Cl)CC1	-1	0	0	39	nt	nt
Cn1c(=O)cc(C(=O)Nc2ccc(F)c(Cl)c2F)[nH]c1=O	8	0	-1	8	nt	nt
CN1CC(=O)N2CCN(C(=O)c3cccc4ccccc34)C[C@@H]2C1=O	-4	0	0	12	nt	nt
CCCCNC(=O)/C(=C/c1ccco1)NC(=O)c1ccc(I)cc1	15	0	1	14	nt	nt
Cc1cccc(-n2cc(-c3ccccc3)nc2SCC(=O)Nc2ccc(Cl)cc2)c1	-8	0	6.3*	11	0	2
COc1ccc(S(=O)(=O)N2CCN(CC(=O)c3ccco3)CC2)cc1OC	2	0	12*	7	0	0
CCOC(=O)N1CCN(CC(O)COc2ccc([N+](=O)[O-])cc2)CC1 (stereo not drawn)	-4	0	5.4*	-12	1	19
Nc1ccc2nc(SCc3ccc(Cl)cc3)sc2c1	-8	0	0	-4	nt	nt
SMILES	TEAD-YAP block	FBW7 activator	GPR151 ag	MITF primary	GPR151 conf act	GPR119 ag
CCOCC(=O)Nc1ccc(-c2nnc(N(C)c3ccccc3)s2)cc1	-2	0	-1	-3	nt	nt
CCc1nnc(NS(=O)(=O)c2ccc(NC(=O)CN3C(=O)c4ccccc4C3=O)cc2)s1	2	0	7.4*	-5	1	14
Cc1cc(N2CCCCC2)nc2ccc(NC(=O)c3cccc([N+](=O)[O-])c3)cc12	7	0	17*	2	1	10
COc1ccc(NC(=O)CN2C(=O)CC(c3ccco3)Sc3ccccc32)cc1OC (stereo not drawn)	12	0	-1	1	nt	nt
COc1ccc(-n2nnnc2SCC(=O)Nc2ccc3c(c2)OCCO3)cc1OC	1	0	-1	-3	nt	nt
c1ccc(Nc2ncnc3c2c(-c2ccccc2)cn3-c2ccccc2)cc1	-9	0	0	2	nt	nt
CCN1C(=O)[C@H]2[C@H]3[C@H](O)[C@H](O)C/C(=N\NC(=O)OCc4ccccc4)[C@@H]3CC[C@H]2C1=O	nt	0	5.0*	9	0	8
